Screening results from PubChem.
DRD3 antagonist = qHTS of D3 Dopamine Receptor Antagonist: qHTS; max response, negative = inhibition, %; hit rate 2.5% among 360,000; D(3) dopamine receptor (Homo sapiens), P35462; D3R cells, DiscoveRx beta-arrestin luminescence, antagonist mode; active compounds read low; AID 652054, 2013; in the data active means max response below about -50%; inconclusive means no clear call, values can overlap the other calls; further: on the % scale 0 is the no-effect control and ±100 the full control effect
Target sequence (P35462 whole entry, looked up): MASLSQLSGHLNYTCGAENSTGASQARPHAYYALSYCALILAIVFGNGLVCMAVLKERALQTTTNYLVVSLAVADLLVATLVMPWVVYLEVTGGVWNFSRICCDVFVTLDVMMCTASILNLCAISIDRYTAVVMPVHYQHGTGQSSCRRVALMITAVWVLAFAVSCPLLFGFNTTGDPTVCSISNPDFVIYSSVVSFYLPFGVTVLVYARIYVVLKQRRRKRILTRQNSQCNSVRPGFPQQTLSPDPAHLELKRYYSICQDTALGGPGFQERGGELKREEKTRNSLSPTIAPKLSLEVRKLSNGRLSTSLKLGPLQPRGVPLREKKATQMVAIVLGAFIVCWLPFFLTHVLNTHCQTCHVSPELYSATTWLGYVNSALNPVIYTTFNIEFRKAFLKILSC
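Cells expressing the human receptor were seeded at 1500 cells/well, incubated overnight at 37 degrees C in 5% CO2, then exposed to library compounds with dopamine controls for 90 minutes at 37 degrees C before luminescent detection.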
D3 ag = qHTS of D3 Dopamine Receptor Agonist: qHTS | D3R DiscoveRx beta-arrestin cells, luminescence, 90 min | max activation, % | D(3) dopamine receptor (Homo sapiens), P35462 | hit rate 0.58% among 410,000 | AID 652048, 2013; in the data active means max activation above about 30%; further: 0% is about no effect
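Agonist mode: compounds and dopamine controls were applied to plated cells for 90 min at 37 degrees C after an overnight attachment at 1500 cells/well. Luminescent read-out followed 30 - 60 minutes at room temperature with DiscoveRx detection reagent.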
TDP1 cell CPT = qHTS for Inhibitors of human tyrosyl-DNA phosphodiesterase 1 (TDP1): qHTS in cells in presence of CPT. chicken DT40 Tdp1-/-;hTDP1 cells + 20 nM CPT, ATP luminescence, 48 h. Potency, µM (top dose mostly 46.2 µM), without a hit: at the highest dose activity change, negative = growth inhibition, usual class: inhibitors. hit rate 12% among 420,000. AID 686979, 2013; further: potency means the concentration at half of the fitted maximal effect; on the % scale 0 is the no-effect control and ±100 the full control effect; nearly all actives have a fitted effect of over 55% in size
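Cell growth measured by CellTiter-Glo luminescence after a minimum 48 h, 37 C compound exposure with 20 nM CPT in Tdp1-knockout DT40 cells stably expressing hTDP1, seeded 400/well; qHTS titration format.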
TDP1 cell noCPT = qHTS for Inhibitors of human tyrosyl-DNA phosphodiesterase 1 (TDP1): qHTS in cells in absence of CPT; DT40 Tdp1-/- hTDP1 cells, no CPT, ATP luminescence, 48 h; Potency, µM (series often up to 46.2 µM), without a hit: at the top dose activity change, negative = growth inhibition, hits mostly inhibitors; hit rate 15% among 420,000; further: potency means the concentration at half of the fitted maximal effect; on the % scale 0 is the no-effect control and ±100 the full control effect; nearly all actives have a fitted effect of over 55% in size
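Luminescent ATP content (CellTiter-Glo) served as the growth readout. Knockout chicken DT40 cells expressing human TDP1 were exposed to compounds without camptothecin for a minimum 48 hr at 37 °C.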
ClpP mod = qHTS Assay for Activators of ClpP | AID 651965, 2013 | Potency, µM (series often up to 57.5 µM), without a hit: at the highest dose activity change, negative = active | hit rate 1.9% among 340,000 | purified B. subtilis ClpP, FRET peptide cleavage, 20 min; active means well fitted falling curve with a large enough effect; inconclusive means small, poorly fitted or top-dose-only effect; inactive means no such curve, though single readings can be large or run the other way; further: potency means the concentration at half of the fitted maximal effect; the source files actives as falling curves though it sought activators and does not explain the sign; nearly all actives have a fitted effect of over 65% in size
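ClpP 10 microg/mL final, pH 8 Tris/KCl buffer with BSA, glycerol, Tween-20; compound pinned in; FRET-FV substrate; RT 20 min; Ex320/Em430; ΔFRET vs ADEP 5.8 microM, DMSO, no enzyme.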
IL1B secr inh = qHTS for Inhibitors of Inflammasome Signaling: IL-1-beta AlphaLISA Primary Screen; THP-1 LPS/ATP IL-1B secretion, AlphaLISA, 16 h; active compounds read low; activity change, % at 57.5 µM; hit rate 4.7% among 360,000; in the data active means activity change below about -50%; inconclusive means mostly about -30% to -49%; further: on the % scale 0 is the no-effect control and ±100 the full control effect
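THP-1 cells pretreated 1 hr with compounds (up to 57.5 uM final), then stimulated with LPS (250 ng/mL final) plus ATP (1.25 mM final); secreted IL-1B measured by AlphaLISA after 16 hr, decreased signal indicating inhibition.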
* marks the source's active call; other numbers are inactive results. Hits are enriched below; roughly 21% of the tested compounds scored in any of these assays. Unless noted, the call rests on the fitted dose curve; in most records, active means well fitted inhibition curve with a large enough effect; inconclusive means small, poorly fitted or top-dose-only effect; inactive means flat fitted curve, though single readings scatter.

What do the screens show for `CCOc1cc(CNc2ccc(S(N)(=O)=O)cc2)cc(Cl)c1OC`?
DRD3 antagonist: 11.6; D3 ag: 1.7; TDP1 cell CPT: inconclusive; TDP1 cell noCPT: inconclusive; ClpP mod: -3.4%; IL1B secr inh: -10.5

How did O=S(=O)(c1cccc(-c2nnc(SCc3ccc(Cl)cc3)o2)c1)N1CCCCC1 do in these assays?
DRD3 antagonist: 13.3; D3 ag: 4.1; TDP1 cell CPT: 8.2µM*; TDP1 cell noCPT: 23.1µM*; ClpP mod: -1.7%; IL1B secr inh: 4.7

What do the screens show for `COc1ccc(OC)c(-c2cc(C(=O)N3CCN(c4ncccn4)CC3)c3ccccc3n2)c1`?
DRD3 antagonist: 2.3; D3 ag: 9.5; TDP1 cell CPT: 16.4µM*; TDP1 cell noCPT: 18.4µM*; ClpP mod: -3.3%; IL1B secr inh: -10.1

How did CSc1nc(SCC(=O)NCc2ccco2)c2c3c(sc2n1)COC(C)(C)C3 do in these assays?
DRD3 antagonist: -9.8; D3 ag: -7.0; TDP1 cell CPT: 13µM*; TDP1 cell noCPT: 8.2µM*; ClpP mod: -17.6%; IL1B secr inh: 86.3

What do the screens show for `COc1ccc(Cl)cc1NC(=O)C/C(C)=N/NC(=O)c1ccccc1[N+](=O)[O-]`?
DRD3 antagonist: -26.5; D3 ag: -5.1; TDP1 cell CPT: -16.4%; TDP1 cell noCPT: -15.2%; ClpP mod: -1.0%; IL1B secr inh: -7.9

How did COc1ccc(-c2ccc3c(c2)S(=O)(=O)c2cccc(C(=O)N4CCN(C5CCCCC5)CC4)c2C3=O)cc1OC do in these assays?
DRD3 antagonist: 80.2; D3 ag: 20.4; TDP1 cell CPT: 18.4µM*; TDP1 cell noCPT: inconclusive; ClpP mod: -1.4%; IL1B secr inh: -18.3

How did Cc1ccc(C(=O)COC(=O)c2ccc(O)cc2)cc1 do in these assays?
DRD3 antagonist: 3.6; D3 ag: -6.9; TDP1 cell CPT: 3.5%; TDP1 cell noCPT: 4.9%; IL1B secr inh: -11.8

How did CC(C)C(=O)N1CCN(c2ccc(NC(=O)c3ccc([N+](=O)[O-])o3)cc2Cl)CC1 do in these assays?
DRD3 antagonist: inconclusive; D3 ag: -9.5; TDP1 cell CPT: 1.16µM*; TDP1 cell noCPT: 2.06µM*; IL1B secr inh: -105.0*

What do the screens show for `COc1cc(N)ccc1NC(=O)c1cc2ccccc2o1`?
DRD3 antagonist: 0.0; D3 ag: 0.8; TDP1 cell CPT: -6.4%; TDP1 cell noCPT: -4.5%; ClpP mod: -0.1%; IL1B secr inh: -11.0

Results for CCOc1ccc(/C=C2\SC(=S)N(CC(=O)Nc3ccccn3)C2=O)cc1 ?
DRD3 antagonist: 2.6; D3 ag: 4.1; TDP1 cell CPT: inconclusive; TDP1 cell noCPT: -0.4%; ClpP mod: 0.2%; IL1B secr inh: 12.0

What do the screens show for `CCc1nc(SCC(=O)N2CCCC2)c2ccccc2n1`?
DRD3 antagonist: -11.7; D3 ag: 4.1; TDP1 cell CPT: -1.5%; TDP1 cell noCPT: -9.6%; ClpP mod: -1.0%; IL1B secr inh: -94.0*

What do the screens show for `COc1cc(C(C[N+](=O)[O-])c2c(C)cc3ccccn23)ccc1O` (stereo not given)?
DRD3 antagonist: 3.9; D3 ag: 0.9; TDP1 cell CPT: 8.2µM*; TDP1 cell noCPT: 13µM*; IL1B secr inh: -97.3*

What do the screens show for `CCCCCCCCCCCCN1[C@@H](CC(=O)O)c2cc(C(F)(F)F)ccc2S1(=O)=O`?
DRD3 antagonist: 1.8; D3 ag: 36.7*; TDP1 cell CPT: inconclusive; TDP1 cell noCPT: inconclusive; ClpP mod: 4.5%; IL1B secr inh: 0.0

How did CCOC(=O)N1CCN(C(=O)c2ccc(-n3c(C)ccc3C)cc2)CC1 do in these assays?
DRD3 antagonist: 4.9; D3 ag: -2.0; TDP1 cell CPT: inconclusive; TDP1 cell noCPT: 14.6µM*; ClpP mod: 1.2%; IL1B secr inh: inconclusive
